Assay outcomes as filed in PubChem BioAssay.
PTPN22 inh 2 – PTPN22 phosphatase inhibitors, primary screen, biochemical, DiFMUP fluorescence, 2 µM | recombinant LYP catalytic domain | inhibition, % at 2 µM | 0.21% of 96,000 active;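 active = inhibition at 2 µM at or above a set limit, the screen mean plus 3 SD, cut at about 24% in these data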
Target sequence (Q9Y2R2 whole entry, looked up, the tested form may be a part): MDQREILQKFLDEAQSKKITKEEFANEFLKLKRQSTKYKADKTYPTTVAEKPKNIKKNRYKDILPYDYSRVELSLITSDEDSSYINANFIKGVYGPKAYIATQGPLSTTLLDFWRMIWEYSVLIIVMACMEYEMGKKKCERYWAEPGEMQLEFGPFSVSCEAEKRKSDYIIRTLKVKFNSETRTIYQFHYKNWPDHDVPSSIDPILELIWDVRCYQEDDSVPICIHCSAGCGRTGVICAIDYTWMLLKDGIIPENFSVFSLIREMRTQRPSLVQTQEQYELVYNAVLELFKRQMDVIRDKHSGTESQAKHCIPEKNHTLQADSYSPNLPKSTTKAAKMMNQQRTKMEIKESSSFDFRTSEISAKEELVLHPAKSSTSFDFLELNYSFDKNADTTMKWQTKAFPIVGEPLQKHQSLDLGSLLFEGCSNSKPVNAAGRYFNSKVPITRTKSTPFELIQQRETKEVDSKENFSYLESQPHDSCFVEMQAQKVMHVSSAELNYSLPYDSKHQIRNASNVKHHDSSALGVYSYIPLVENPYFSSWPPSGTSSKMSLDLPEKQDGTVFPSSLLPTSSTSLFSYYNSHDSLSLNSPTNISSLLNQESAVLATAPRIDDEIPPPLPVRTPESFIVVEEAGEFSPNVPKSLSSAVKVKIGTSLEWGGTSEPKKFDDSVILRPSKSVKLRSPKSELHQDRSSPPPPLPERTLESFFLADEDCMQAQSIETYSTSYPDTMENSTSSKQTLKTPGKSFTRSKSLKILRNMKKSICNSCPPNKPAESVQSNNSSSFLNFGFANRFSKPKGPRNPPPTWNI
LYP act – LYP phosphatase activators, primary screen, biochemical, DiFMUP fluorescence, 2 µM; Tyrosine-protein phosphatase non-receptor type 22 (Homo sapiens), Q9Y2R2; recombinant LYP; 0 = plate median, 100 = signal doubled; activation, % at 2 µM; 0.11% of 96,000 active;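 active = activation at 2 µM above a set limit, the mean plus 5 SD, cut at about 37% in these data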
sEH inh – soluble epoxide hydrolase inhibitors, primary screen, biochemical, human sEH; Bifunctional epoxide hydrolase 2 (Homo sapiens), P34913; recombinant human sEH enzymatic activity assay; inhibition, % at 2 µM; 0.34% of 91,000 active; in the data active = inhibition above about 80%
EphB4 antag – EphB4-ephrin-B2 interaction antagonists, primary screen, biochemical, TNYL-RAW peptide probe, fluorescence polarization | Ephrin type-B receptor 4 (Homo sapiens), P54760 | EphB4 LBD / TNYL-RAW-Alexa532 peptide | inhibition, % at 7 µM | 0.15% of 97,000 active | AID 720, 2007;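 active = inhibition above the screen-wide mean inhibition plus 3 SD, cut at about 15% in these data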
sEH activator – soluble epoxide hydrolase activators, primary screen, biochemical, human sEH; Bifunctional epoxide hydrolase 2 (Homo sapiens), P34913; purified human sEH enzymatic activity, activator screen; activation, % at 2 µM; 0.04% of 91,000 active; in the data active = activation above about 37%
PLAP act – PLAP enzyme activators, biochemical, luminescence, HTS. activation fold at 20 µM. purified PLAP enzyme, luminescent substrate read-out; active compounds read high. 1.2% of 96,000 active; in the data active = activation fold above about 2
Hits are given with their value. An excerpt weighted towards active compounds, which were near 1.6% of everything screened.

How did O=C(CSc1nnc2scc(-c3ccccc3)n12)Nc1nsc(-c2ccccc2)n1 do in these assays?
PTPN22 inh 2: inactive; LYP act: inactive; sEH inh: inactive; EphB4 antag: inactive; sEH activator: inactive; PLAP act: inactive

How did Cc1ccc(CNC(=O)C2CCCN(S(=O)(=O)c3c(C)n[nH]c3C)C2)cc1 (stereo unspecified) do in these assays?
PTPN22 inh 2: inactive; LYP act: inactive; sEH inh: inactive; EphB4 antag: inactive; sEH activator: inactive; PLAP act: 2.3

What do the screens show for `COC(=O)C1C(O)=C(C=NCC(C)N=CC2=C(O)C(C(=O)OC)C(C)(C)CC2=O)C(=O)CC1(C)C` (stereo unspecified)?
PTPN22 inh 2: inactive; LYP act: inactive; sEH inh: inactive; EphB4 antag: inactive; sEH activator: inactive; PLAP act: 2.2

Results for O=C(NCCCn1ccnc1)c1cn(-c2ccccc2)nc1-c1ccc(F)cc1 ?
PTPN22 inh 2: inactive; LYP act: inactive; sEH inh: inactive; EphB4 antag: inactive; sEH activator: inactive; PLAP act: 2.3

What do the screens show for `O=C(CSc1nc2ccccc2[nH]1)NCCCn1ccnc1`?
PLAP act: 2

How did COc1ccc(Nc2nc(C(=O)NCCCN3CCOCC3)cs2)cc1 do in these assays?
PTPN22 inh 2: inactive; LYP act: inactive; sEH inh: inactive; EphB4 antag: inactive; sEH activator: inactive; PLAP act: inactive

What do the screens show for `CCCCOc1ccc(N2C(=O)CC(NCCc3ccc(S(N)(=O)=O)cc3)C2=O)cc1` (stereo unspecified)?
PTPN22 inh 2: inactive; LYP act: inactive; sEH inh: inactive; EphB4 antag: inactive; sEH activator: inactive; PLAP act: 2.1

What do the screens show for `O=C(Cc1cnn(-c2ccccc2)c1)c1ccc(O)c(O)c1O`?
PTPN22 inh 2: 28.6; LYP act: inactive; sEH inh: inactive; EphB4 antag: inactive; sEH activator: inactive; PLAP act: 2

Results for COc1ccc2[nH]c(=O)c(C(c3nnnn3C3CCCC3)N3CCN(Cc4ccc5c(c4)OCO5)CC3)cc2c1 (stereo unspecified) ?
PTPN22 inh 2: inactive; LYP act: inactive; sEH inh: inactive; EphB4 antag: inactive; sEH activator: inactive; PLAP act: 2

How did COc1ccc(-c2n[nH]c3c2C(c2ccc(OC)c(OC)c2)N(c2ccccc2)C3=O)cc1 (stereo unspecified) do in these assays?
PTPN22 inh 2: inactive; LYP act: inactive; sEH inh: inactive; EphB4 antag: inactive; sEH activator: inactive; PLAP act: 2.4

How did O=C1C2CC=CCC2C(=O)N1c1ncn[nH]1 (stereo unspecified) do in these assays?
PTPN22 inh 2: inactive; LYP act: inactive; sEH inh: inactive; EphB4 antag: inactive; sEH activator: inactive; PLAP act: 2.6

Results for OCCOCCNc1ncnc2sc(-c3ccccc3)cc12 ?
PTPN22 inh 2: inactive; LYP act: inactive; sEH inh: inactive; EphB4 antag: inactive; sEH activator: inactive; PLAP act: 2.2

Results for O=C(NCCO)C(F)(F)C(F)(F)C(F)(F)OC(F)(C(=O)NCCO)C(F)(F)F (stereo unspecified) ?
PTPN22 inh 2: inactive; LYP act: inactive; sEH inh: inactive; EphB4 antag: inactive; sEH activator: inactive; PLAP act: inactive

What do the screens show for `O=C(CSc1nnnn1Cc1ccccc1)Nc1ccc2c(c1)OCCO2`?
PTPN22 inh 2: inactive; LYP act: inactive; sEH inh: inactive; EphB4 antag: inactive; sEH activator: inactive; PLAP act: inactive

How did CCc1nnc(NC(=O)[C@@H](NC(=O)c2cccc(S(=O)(=O)N(CC)CC)c2)C(C)C)s1 do in these assays?
PTPN22 inh 2: inactive; LYP act: inactive; sEH inh: inactive; EphB4 antag: inactive; sEH activator: inactive; PLAP act: inactive

Results for CCOC(=O)C1C(=O)CC(C)(O)C(C(=O)OCC)C1/C=C/c1ccccc1 (stereo unspecified) ?
PTPN22 inh 2: inactive; LYP act: inactive; sEH inh: inactive; EphB4 antag: inactive; sEH activator: inactive; PLAP act: inactive

How did Cc1cc(N2CCOCC2)c2c(N)c(Br)cc(C)c2n1 do in these assays?
PLAP act: 2

What do the screens show for `O=C(Nc1ccc2c(c1)OCO2)C1CC(c2ccc(F)cc2)=NO1` (stereo unspecified)?
PTPN22 inh 2: inactive; LYP act: inactive; sEH inh: inactive; EphB4 antag: 20.1; sEH activator: inactive; PLAP act: inactive

How did O=C(NCC1CCCO1)c1onc(CSc2ccccc2F)c1C(=O)O (stereo unspecified) do in these assays?
PTPN22 inh 2: inactive; LYP act: inactive; sEH inh: inactive; EphB4 antag: inactive; sEH activator: inactive; PLAP act: inactive

Results for CCn1c(SCC(=O)NNC(=O)Cc2ccccc2)nnc1-c1ccccc1 ?
PTPN22 inh 2: inactive; LYP act: inactive; sEH inh: inactive; EphB4 antag: inactive; sEH activator: inactive; PLAP act: 2.4

Results for CN(C)S(=O)(=O)c1cc(S(=O)(=O)N(C)C)c(Cl)cc1N ?
PTPN22 inh 2: inactive; LYP act: inactive; EphB4 antag: inactive; PLAP act: inactive

How did O=C(CSc1nnnn1Cc1ccccc1)Nc1ccc2c(c1)OCO2 do in these assays?
PTPN22 inh 2: inactive; LYP act: inactive; sEH inh: inactive; EphB4 antag: 18.1; sEH activator: inactive; PLAP act: inactive

What do the screens show for `COC(=O)c1sccc1NC(=O)c1ccc(Cl)s1`?
PTPN22 inh 2: inactive; LYP act: inactive; sEH inh: inactive; EphB4 antag: inactive; sEH activator: inactive; PLAP act: inactive

What do the screens show for `CCOC(=O)c1sc(NC(=O)c2ccc(C)s2)cc1C`?
PTPN22 inh 2: inactive; LYP act: inactive; sEH inh: 86.8; EphB4 antag: inactive; sEH activator: inactive; PLAP act: inactive

How did CC(C(=O)NCc1ccco1)n1cc(C(=O)c2ccco2)c2ccccc21 (stereo unspecified) do in these assays?
PTPN22 inh 2: inactive; LYP act: inactive; sEH inh: inactive; EphB4 antag: inactive; sEH activator: inactive; PLAP act: inactive

What do the screens show for `Cc1cccc(CCNC(=O)C2CCCN(S(=O)(=O)c3cccc4nsnc34)C2)c1` (stereo unspecified)?
PLAP act: inactive

What do the screens show for `Cc1nc2sc(C(c3ccc(Cl)cc3)N3CCN(c4ccccc4F)CC3)c(O)n2n1` (stereo unspecified)?
PTPN22 inh 2: inactive; LYP act: inactive; sEH inh: inactive; EphB4 antag: inactive; sEH activator: inactive; PLAP act: inactive

What do the screens show for `COc1cnc(-c2ccccn2)nc1Sc1ccc(Cl)cc1`?
PTPN22 inh 2: 29.9; LYP act: inactive; sEH inh: inactive; EphB4 antag: inactive; sEH activator: inactive; PLAP act: inactive

How did Cc1cccc(NC(=O)c2cc(NC(=O)c3ccco3)ccc2Cl)n1 do in these assays?
PTPN22 inh 2: inactive; LYP act: inactive; sEH inh: inactive; EphB4 antag: inactive; sEH activator: inactive; PLAP act: inactive
